The values that follow come from publication PMC11006913.

Holding throughout (assay): PBM; 200 nM protein, PBS
Holding throughout (settings): dsDNA, one strand shown

Experiment [1] has as its target T1, SIX6 (Homo sapiens, UniProt O95475 114-200, L167I).
T1 sequence: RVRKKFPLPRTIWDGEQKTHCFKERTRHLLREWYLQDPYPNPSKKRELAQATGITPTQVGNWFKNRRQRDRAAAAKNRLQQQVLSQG

Experiment [2] deals with T2, SIX6 (Homo sapiens, UniProt O95475 114-200, L143V).
T2 sequence: T1 sequence with L30V, I54L

Experiment [3] concerns the target T3, SIX6 (Homo sapiens, UniProt O95475 114-200, H141N).
T3 sequence: T1 sequence with H28N, I54L

Experiment [4] deals with T4, SIX6 (Homo sapiens, UniProt O95475 114-200, T165P).
T4 sequence: T1 sequence with T52P, I54L

Experiment [5] has as its target T5, SIX6 (Homo sapiens, UniProt O95475 114-200, L167M).
T5 sequence: T1 sequence with I54M

Experiment [6] concerns the target T6, SIX6 (Homo sapiens, UniProt O95475 114-200, L143M).
T6 sequence: T1 sequence with L30M, I54L

The target in experiment [7] is T7, SIX6 (Homo sapiens, UniProt O95475 114-200, L143I).
T7 sequence: T1 sequence with L30I, I54L

Experiment [8] has as its target T8, SIX6 (Homo sapiens, UniProt O95475 114-200, T165G).
T8 sequence: T1 sequence with T52G, I54L

The target in experiment [9] is T9, SIX6 (Homo sapiens, UniProt O95475 114-200, T139Q).
T9 sequence: T1 sequence with T26Q, I54L

The target of experiment [10] is T10, SIX6 (Homo sapiens, UniProt O95475 114-200, T165A).
T10 sequence: T1 sequence with T52A, I54L

The target of experiment [11] is T11, SIX6 (Homo sapiens, UniProt O95475 114-200, L167V).
T11 sequence: T1 sequence with I54V

Experiment [12] addresses T12, SIX6 (Homo sapiens, UniProt O95475 114-200).
T12 sequence: T1 sequence with I54L

For experiment [13], the target named is T13, SIX6 (Homo sapiens, UniProt O95475 114-200, T165I).
T13 sequence: T1 sequence with T52I, I54L

Changes are numbered by the printed parent chain.

Regarding ACCGCGCC, the binding signal in the experiment with SIX6 [1] is 8.84 upbm affinity estimate (log intensity, higher = more binding, comparable within an allelic series); with SIX6 [2] it was 8.82 upbm affinity estimate (log intensity, higher = more binding, comparable within an allelic series); in the experiment with SIX6 [3] it was 8.81 upbm affinity estimate (log intensity, higher = more binding, comparable within an allelic series); with SIX6 [4], 8.88 upbm affinity estimate (log intensity, higher = more binding, comparable within an allelic series); in the experiment with SIX6 [5], 8.85 upbm affinity estimate (log intensity, higher = more binding, comparable within an allelic series); with SIX6 [6], 8.81 upbm affinity estimate (log intensity, higher = more binding, comparable within an allelic series). Besides, the binding signal was 8.86 upbm affinity estimate (log intensity, higher = more binding, comparable within an allelic series) in the experiment with SIX6 [7]; 8.91 upbm affinity estimate (log intensity, higher = more binding, comparable within an allelic series) with SIX6 [8]; 8.95 upbm affinity estimate (log intensity, higher = more binding, comparable within an allelic series) with SIX6 [9]; 8.82 upbm affinity estimate (log intensity, higher = more binding, comparable within an allelic series) with SIX6 [10]; 8.78 upbm affinity estimate (log intensity, higher = more binding, comparable within an allelic series) with SIX6 [11]; 8.78 upbm affinity estimate (log intensity, higher = more binding, comparable within an allelic series) with SIX6 [12]. For the same sequence, the binding signal in the experiment with SIX6 [13] is 8.84 upbm affinity estimate (log intensity, higher = more binding, comparable within an allelic series).
For the sequence AGCGGTGG, the binding signal with SIX6 [1] was 8.97 upbm affinity estimate (log intensity, higher = more binding, comparable within an allelic series); in the experiment with SIX6 [2], 8.89 upbm affinity estimate (log intensity, higher = more binding, comparable within an allelic series); with SIX6 [3] it was 8.96 upbm affinity estimate (log intensity, higher = more binding, comparable within an allelic series); with SIX6 [4] it was 8.97 upbm affinity estimate (log intensity, higher = more binding, comparable within an allelic series); with SIX6 [5], 8.93 upbm affinity estimate (log intensity, higher = more binding, comparable within an allelic series); in the experiment with SIX6 [6], 9.05 upbm affinity estimate (log intensity, higher = more binding, comparable within an allelic series). Besides, the binding signal with SIX6 [7] is 9 upbm affinity estimate (log intensity, higher = more binding, comparable within an allelic series); in the experiment with SIX6 [8] it was 8.94 upbm affinity estimate (log intensity, higher = more binding, comparable within an allelic series); in the experiment with SIX6 [9] it was 9.04 upbm affinity estimate (log intensity, higher = more binding, comparable within an allelic series); with SIX6 [10] it was 8.98 upbm affinity estimate (log intensity, higher = more binding, comparable within an allelic series); with SIX6 [11], 8.84 upbm affinity estimate (log intensity, higher = more binding, comparable within an allelic series); with SIX6 [12], 9.06 upbm affinity estimate (log intensity, higher = more binding, comparable within an allelic series). Further, the binding signal with SIX6 [13] was 8.95 upbm affinity estimate (log intensity, higher = more binding, comparable within an allelic series).
In the case of GTATCAGA, the binding signal in the experiment with SIX6 [1] was 11.1 upbm affinity estimate (log intensity, higher = more binding, comparable within an allelic series); with SIX6 [2] it was 10.3 upbm affinity estimate (log intensity, higher = more binding, comparable within an allelic series); in the experiment with SIX6 [3] it was 11.1 upbm affinity estimate (log intensity, higher = more binding, comparable within an allelic series); with SIX6 [4], 9.63 upbm affinity estimate (log intensity, higher = more binding, comparable within an allelic series); with SIX6 [5] it was 10.6 upbm affinity estimate (log intensity, higher = more binding, comparable within an allelic series); with SIX6 [6] it was 10.9 upbm affinity estimate (log intensity, higher = more binding, comparable within an allelic series). Besides, the binding signal in the experiment with SIX6 [7] is 10.2 upbm affinity estimate (log intensity, higher = more binding, comparable within an allelic series); with SIX6 [8] it was 11.1 upbm affinity estimate (log intensity, higher = more binding, comparable within an allelic series); in the experiment with SIX6 [9], 11.1 upbm affinity estimate (log intensity, higher = more binding, comparable within an allelic series); with SIX6 [10], 11.1 upbm affinity estimate (log intensity, higher = more binding, comparable within an allelic series); with SIX6 [11] it was 10.9 upbm affinity estimate (log intensity, higher = more binding, comparable within an allelic series); in the experiment with SIX6 [12], 10.9 upbm affinity estimate (log intensity, higher = more binding, comparable within an allelic series). Also, the binding signal with SIX6 [13] is 10.8 upbm affinity estimate (log intensity, higher = more binding, comparable within an allelic series).
With GATACCTA, the binding signal with SIX6 [1] was 11.1 upbm affinity estimate (log intensity, higher = more binding, comparable within an allelic series); with SIX6 [2], 10.3 upbm affinity estimate (log intensity, higher = more binding, comparable within an allelic series); in the experiment with SIX6 [3], 11.1 upbm affinity estimate (log intensity, higher = more binding, comparable within an allelic series); with SIX6 [4], 9.79 upbm affinity estimate (log intensity, higher = more binding, comparable within an allelic series); in the experiment with SIX6 [5], 10.6 upbm affinity estimate (log intensity, higher = more binding, comparable within an allelic series); with SIX6 [6], 11.1 upbm affinity estimate (log intensity, higher = more binding, comparable within an allelic series). Besides, the binding signal with SIX6 [7] is 10.4 upbm affinity estimate (log intensity, higher = more binding, comparable within an allelic series); with SIX6 [8] it was 11.2 upbm affinity estimate (log intensity, higher = more binding, comparable within an allelic series); with SIX6 [9], 11.2 upbm affinity estimate (log intensity, higher = more binding, comparable within an allelic series); with SIX6 [10], 11.1 upbm affinity estimate (log intensity, higher = more binding, comparable within an allelic series); in the experiment with SIX6 [11] it was 10.9 upbm affinity estimate (log intensity, higher = more binding, comparable within an allelic series); with SIX6 [12], 11 upbm affinity estimate (log intensity, higher = more binding, comparable within an allelic series). The binding signal with SIX6 [13] was 10.9 upbm affinity estimate (log intensity, higher = more binding, comparable within an allelic series).
As to AGGATATC, the binding signal with SIX6 [1] is 11.1 upbm affinity estimate (log intensity, higher = more binding, comparable within an allelic series); with SIX6 [2], 10.2 upbm affinity estimate (log intensity, higher = more binding, comparable within an allelic series); in the experiment with SIX6 [3], 11.1 upbm affinity estimate (log intensity, higher = more binding, comparable within an allelic series); in the experiment with SIX6 [4] it was 9.73 upbm affinity estimate (log intensity, higher = more binding, comparable within an allelic series); with SIX6 [5] it was 10.7 upbm affinity estimate (log intensity, higher = more binding, comparable within an allelic series); in the experiment with SIX6 [6], 10.9 upbm affinity estimate (log intensity, higher = more binding, comparable within an allelic series). The binding signal with SIX6 [7] was 10.3 upbm affinity estimate (log intensity, higher = more binding, comparable within an allelic series); with SIX6 [8], 11.2 upbm affinity estimate (log intensity, higher = more binding, comparable within an allelic series); in the experiment with SIX6 [9], 11.1 upbm affinity estimate (log intensity, higher = more binding, comparable within an allelic series); in the experiment with SIX6 [10], 11.1 upbm affinity estimate (log intensity, higher = more binding, comparable within an allelic series); with SIX6 [11], 10.9 upbm affinity estimate (log intensity, higher = more binding, comparable within an allelic series); with SIX6 [12] it was 10.9 upbm affinity estimate (log intensity, higher = more binding, comparable within an allelic series). Also, the binding signal in the experiment with SIX6 [13] was 10.9 upbm affinity estimate (log intensity, higher = more binding, comparable within an allelic series).
On to CCCCGAGG, for which the binding signal with SIX6 [1] was 8.95 upbm affinity estimate (log intensity, higher = more binding, comparable within an allelic series); with SIX6 [2], 8.89 upbm affinity estimate (log intensity, higher = more binding, comparable within an allelic series); in the experiment with SIX6 [3], 8.99 upbm affinity estimate (log intensity, higher = more binding, comparable within an allelic series); in the experiment with SIX6 [4], 8.94 upbm affinity estimate (log intensity, higher = more binding, comparable within an allelic series); in the experiment with SIX6 [5], 9.01 upbm affinity estimate (log intensity, higher = more binding, comparable within an allelic series); with SIX6 [6], 9.07 upbm affinity estimate (log intensity, higher = more binding, comparable within an allelic series). Besides, the binding signal was 8.96 upbm affinity estimate (log intensity, higher = more binding, comparable within an allelic series) with SIX6 [7]; 9.07 upbm affinity estimate (log intensity, higher = more binding, comparable within an allelic series) in the experiment with SIX6 [8]; 9.12 upbm affinity estimate (log intensity, higher = more binding, comparable within an allelic series) with SIX6 [9]; 8.94 upbm affinity estimate (log intensity, higher = more binding, comparable within an allelic series) with SIX6 [10]; 9 upbm affinity estimate (log intensity, higher = more binding, comparable within an allelic series) with SIX6 [11]; 8.97 upbm affinity estimate (log intensity, higher = more binding, comparable within an allelic series) with SIX6 [12]. For the same sequence, the binding signal with SIX6 [13] is 8.96 upbm affinity estimate (log intensity, higher = more binding, comparable within an allelic series).
